From the supplement of paper PMC12669032
Unmarked numbers belong to inactive results.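 Rule for the calls: active = AUC reduced over 20% with Padj below 0.05 in at least 2 of 3 replicates; inactive = otherwise.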

Columns and labels:
Experiment in all cases: growth AUC relative to DMSO control (median of replicates) (fraction); higher = more growth (less inhibition), active = hit call of the paper
Conditions in all cases: 20 µM; 24 h
Akkermansia muciniphila = tested on: Akkermansia muciniphila
How it was run: (§1)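 Starting at OD600 0.05, gut bacterial monocultures in mGAM were grown anaerobically at 37 °C with 20 µM compound (1% DMSO) under pierced gas-permeable seals. OD600 was read every hour for 24 h, and the lowest OD of each curve was set to 0. Area under the growth curve was normalised to the plate median of solvent-only wells, or to row and column medians on the industrial chemical plate, and the median of three biological replicates grown on separate days is given.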

Bacteroides caccae = tested on: Bacteroides caccae
How it was run: as §1

Bacteroides clarus = tested on: Bacteroides clarus
How it was run: as §1

Bacteroides dorei = tested on: Bacteroides dorei
How it was run: as §1

Bacteroides stercoris = tested on: Bacteroides stercoris
How it was run: as §1

[1] = tested on: Bacteroides thetaiotaomicron
How it was run: as §1

Bacteroides uniformis = tested on: Bacteroides uniformis
How it was run: as §1

[2] = tested on: Bifidobacterium longum subsp. longum
How it was run: as §1

Clostridium difficile = tested on: Clostridium difficile
How it was run: as §1

Collinsella aerofaciens = tested on: Collinsella aerofaciens
How it was run: as §1

Row | SMILES | growth AUC (Akkermansia muciniphila) | growth AUC (Bacteroides caccae) | growth AUC (Bacteroides clarus) | growth AUC (Bacteroides dorei) | growth AUC (Bacteroides stercoris) | growth AUC [1] | growth AUC (Bacteroides uniformis) | growth AUC [2] | growth AUC (Clostridium difficile) | growth AUC (Collinsella aerofaciens)
1 | O=C(NC(=O)c1c(F)cccc1F)Nc1ccc(Cl)c(Oc2ncc(C(F)(F)F)cc2Cl)c1 | 1.14 | 0.985 | 1.02 | 1.1 | 0.98 | 1.01 | 1.02 | 0.917 | 1.1 | 1.08
2 | CC1(C)C(C=C(Cl)Cl)C1C(=O)OC(C#N)c1cccc(Oc2ccccc2)c1 (stereo not given) | 1.06 | 0.942 | 1.03 | 1.02 | 1.24 | 0.963 | 1.01 | 0.926 | 0.986 | 0.966
3 | CC(C)Nc1nc(Cl)nc(NC(C)C)n1 | 0.954 | 0.825 | 0.989 | 0.965 | 1.14 | 0.96 | 1.02 | 1.07 | 0.986 | 0.961
4 | COP(=O)(OC)Oc1ccc(S(C)(=O)=O)c(C)c1 | 0.876 | 0.971 | 0.963 | 0.987 | 1.01 | 1 | 0.981 | 0.956 | 0.994 | 1.01
5 | COP(=S)(OC)Oc1cc(Cl)c(I)cc1Cl | 1.09 | 0.999 | 0.959 | 0.985 | 1.04 | 0.964 | 0.954 | 0.918 | 0.937 | 0.941
6 | COC(=O)c1cc(Oc2ccc(Cl)cc2Cl)ccc1[N+](=O)[O-] | 1.02 | 0.953 | 0.793 (active) | 0.973 | 0.436 (active) | 0.968 | 0.814 | 1.02 | 0.905 | 0.901
7 | CCCOC(=O)c1ccccc1C(=O)OCCC | 1.16 | 1.04 | 1.03 | 0.983 | 1.18 | 0.992 | 0.989 | 1.05 | 0.999 | 1.01
8 | CCOP(=O)(NC(C)C)Oc1ccc(S(C)(=O)=O)c(C)c1 (stereo not given) | 1.03 | 1.01 | 1.04 | 1.04 | 1.05 | 1.02 | 1.01 | 0.986 | 1.04 | 1.01
9 | COc1cc(OC)n2nc(S(=O)(=O)Nc3c(Cl)ccc(C)c3Cl)nc2n1 | 1.05 | 0.98 | 0.962 | 1.06 | 0.969 | 0.99 | 0.964 | 0.976 | 1.08 | 1.11
10 | CNC(=O)c1cc(Cl)cc(C)c1NC(=O)c1cc(Br)nn1-c1ncccc1Cl | 0.893 | 1 | 0.952 | 0.999 | 0.946 | 0.967 | 0.976 | 0.969 | 0.964 | 1.02
11 | CCSC(=O)N(CC)C1CCCCC1 | 0.936 | 0.998 | 0.974 | 1.02 | 1.06 | 1.01 | 1.01 | 1.01 | 1.01 | 1.09
12 | CCOP(=O)(OCC)O/C(=C/Br)c1ccc(Cl)cc1Cl | 1.06 | 0.94 | 0.952 | 0.948 | 0.879 | 0.89 | 0.821 | 0.991 | 0.978 | 1.06
13 | COC(=O)N(OC)c1ccccc1COc1ccn(-c2ccc(Cl)cc2)n1 | 0.936 | 0.803 | 0.91 | 0.972 | 1.09 | 0.91 | 0.861 | 1.03 | 0.989 | 1
14 | Cc1cnc2c(C(=O)O)c(Cl)ccc2c1 | 0.939 | 0.996 | 0.986 | 1.03 | 1.03 | 0.995 | 1.04 | 0.967 | 0.995 | 1.01
15 | O=C(NC(=O)c1c(F)cccc1F)Nc1cc(Cl)c(OC(F)(F)C(F)F)c(Cl)c1 | 1.17 | 1 | 0.954 | 0.967 | 1.05 | 0.998 | 0.956 | 0.999 | 0.967 | 0.994
16 | CSC1=N[C@@](C)(c2ccccc2)C(=O)N1Nc1ccccc1 | 1.05 | 0.978 | 0.967 | 0.985 | 1.26 | 0.961 | 0.986 | 1.04 | 0.997 | 0.99
17 | O=C(O)C(F)(F)C(F)(F)C(F)(F)C(F)(F)C(F)(F)C(F)(F)C(F)(F)C(F)(F)C(F)(F)F | 0.991 | 0.977 | 0.933 | 1.01 | 0.998 | 1.1 | 1.02 | 0.939 | 0.968 | 0.984
18 | COC(=O)[C@@H](C)N(C(=O)Cc1ccccc1)c1c(C)cccc1C | 0.957 | 0.968 | 0.98 | 0.964 | 0.954 | 0.93 | 0.897 | 1.01 | 0.998 | 1.03
19 | OC(c1ccc(F)cc1)(c1cncnc1)c1ccccc1Cl (stereo not given) | 0.95 | 0.993 | 0.951 | 0.966 | 0.991 | 0.942 | 0.954 | 1.01 | 0.966 | 0.988
20 | CC(C)=CC1C(C(=O)OC(C#N)c2cccc(Oc3ccccc3)c2)C1(C)C (mixture of isomers) | 0.826 | 0.964 | 0.994 | 0.989 | 1.11 | 1.01 | 1.06 | 0.914 | 1 | 0.935
21 | CC1(C)C(C=C(Cl)Cl)C1C(=O)OC(C#N)c1cccc(Oc2ccccc2)c1 (mixture of isomers) | 1.14 | 0.963 | 1 | 0.996 | 1.11 | 0.981 | 1.01 | 0.984 | 1.04 | 0.966
22 | CCS(=O)(=O)c1nc2ccccn2c1S(=O)(=O)NC(=O)Nc1nc(OC)cc(OC)n1 | 1.1 | 1.02 | 1.02 | 0.993 | 1 | 0.995 | 0.989 | 0.928 | 1.01 | 0.983
23 | CC1(C)[C@H](C(=O)O[C@H](C#N)c2cccc(Oc3ccccc3)c2)[C@@H]1C=C(Br)Br | 0.878 | 0.983 | 0.982 | 1.04 | 1.04 | 1.02 | 1.05 | 0.843 | 1.02 | 0.935
24 | c1nc[n]([Sn]([CH]2CCCCC2)([CH]2CCCCC2)[CH]2CCCCC2)n1 | 1.02 | 0.997 | 0.86 | 0.939 | 0.935 | 0.955 | 0.901 | 0.506 | 0.951 | 0.814
25 | CCNc1nc(NC(C)(C)C)nc(SC)n1 | 1.02 | 0.947 | 0.94 | 0.871 | 1.07 | 0.728 | 0.905 | 0.915 | 0.967 | 1
26 | O=[N+]([O-])c1ccccc1 | 1.11 | 1.01 | 1.02 | 0.97 | 1.13 | 1.03 | 1 | 1.06 | 1.01 | 0.951
27 | Clc1ccc(C2(Cn3cncn3)OCCO2)c(Cl)c1 | 1.03 | 0.932 | 0.984 | 0.934 | 0.815 | 0.916 | 0.985 | 1.01 | 0.956 | 0.913
28 | CCOP(=O)(OCC)OP(=O)(OCC)OCC | 1.07 | 0.988 | 1 | 0.956 | 0.932 | 1.03 | 0.992 | 1.02 | 1.03 | 0.966
